A selection: hits, their analogues and other compounds. The true share with any hit is near 8.8%.
HPGD inh = inhibitors of human 15-hydroxyprostaglandin dehydrogenase (HPGD) | purified HPGD, NADH fluorescence kinetic, PGE2 substrate | 150,000 compounds, 4.3% hits | P15428 | AID 894 | Potency, µM, for the others: at the top dose activity change, negative = inhibition, hits mostly inhibitors; active means well fitted inhibition curve with a large enough effect, not every such curve was filed as active; inconclusive means small, poorly fitted or top-dose-only effect, or another doubt; inactive means no such curve, though single readings can be large or run the other way; further: on the % scale 0 is the no-effect control and ±100 the full control effect
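NADH formation kinetics: reaction with 30 uM PGE2 and 1 mM NAD+ (final), 20 nM enzyme, Tris-HCl pH 8 with Tween 20, after 15 min compound preincubation at room temperature. Fluorescence change, last versus first of five reads.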
HTT aggregate = inhibitors of mutant huntingtin aggregate formation in PC12 cells; PC12 HttQ103-GFP aggregates, Acumen cytometry, 40 h; 220,000 compounds, 1.1% hits; Potency, µM (doses to about 46.1 µM), for inactives: at the top dose activity change, negative = inhibition, usual class: inhibitors; further: on the % scale 0 is the no-effect control and ±100 the full control effect; nearly all actives have a fitted effect of over 60% in size
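Steps: seed 1500 PC12 HTTQ103-GFP cells/well; add tebufenozide, 100 nM final; add compound titration; add ATPLite reagent; quantify GFP aggregates by laser scanning cytometry.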
Lamin A splicing = modulators of lamin A splicing | 200,000 compounds, 0.01% hits | Potency, µM (series often up to 46.1 µM), for the others: at the top dose ratio change, negative = inhibition, most hits filed as inhibitors | HeLa LMNA splicing GFP/RFP minigene ratio, 48 h; active means well fitted inhibition curve with a large enough effect in the signal ratio, with a control signal flat, not every such curve was filed as active; inconclusive means small, poorly fitted or top-dose-only effect, or effect the other way, or a change in a side signal; the % refers to the signal ratio; further: on the % scale 0 is the no-effect control and ±100 the full control effect
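S3 HeLa cells stably expressing lamin A-EGFP splicing minigene plus DsRed2, 600 cells/well, 48 h compound exposure at 37C. Laser-scanning cytometry; analysed as GFP (500-530 nm)/RFP (575-640 nm) total intensity ratio; 0.5% DMSO vehicle.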
ALDH1A1 block = ALDH1A1 (human) enzyme inhibition. Purified ALDH1A1, NADH fluorescence, propionaldehyde substrate. Potency, µM (highest dose often 75.3 µM), without a hit: at the highest dose activity, negative = inhibition, usual class: inhibitors. 220,000 compounds, 7.3% hits. P00352; active means well fitted inhibition curve with a large enough effect, not every such curve was filed as active; inconclusive means small, poorly fitted or top-dose-only effect, or another doubt; inactive means no such curve, though single readings can be large or run the other way;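 further: plate controls were no enzyme wells and a reference inhibitor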
Target sequence (P00352 whole entry, looked up): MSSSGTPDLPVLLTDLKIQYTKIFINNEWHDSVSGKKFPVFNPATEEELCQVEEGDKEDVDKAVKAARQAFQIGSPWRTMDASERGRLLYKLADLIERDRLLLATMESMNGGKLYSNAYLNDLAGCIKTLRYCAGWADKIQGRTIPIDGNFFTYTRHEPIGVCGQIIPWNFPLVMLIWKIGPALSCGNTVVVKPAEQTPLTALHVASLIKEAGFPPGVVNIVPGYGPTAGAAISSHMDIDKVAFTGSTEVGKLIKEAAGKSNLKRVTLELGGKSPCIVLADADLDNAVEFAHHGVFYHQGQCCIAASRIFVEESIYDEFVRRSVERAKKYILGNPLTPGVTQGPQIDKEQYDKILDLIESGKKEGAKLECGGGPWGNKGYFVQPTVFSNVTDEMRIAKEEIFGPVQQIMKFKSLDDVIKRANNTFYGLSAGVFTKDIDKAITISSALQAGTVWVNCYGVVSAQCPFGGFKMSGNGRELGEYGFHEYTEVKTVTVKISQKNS
HTT ATP protect = cytoprotection in Huntington HTT-Q103 PC12 cell model | PC12 HTT-Q103 induced, cytoprotection, ATP luminescence, 40 h | 230,000 compounds, 0.14% hits | Potency, µM (top dose mostly 56.4 µM), without a hit: cytoprotection (ATP increase), most hits filed as activators | AID 1471; further: % of control where 0% means no effect; nearly all actives have a fitted effect of over 45% in size
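Huntington model: PC12 line, ecdysone-inducible HTTQ103 exon1–GFP, tebufenozide 100 nM. Test articles in a dose series. Endpoint luminescence from cellular ATP.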
* marks the source's active call; other numbers are inactive results; ? = inconclusive; . = no result given; [ ] = dose if it differs, or a comment. Unless noted, the call rests on the fitted dose curve; in most records, active means well fitted curve in the direction sought with a large enough effect; inconclusive means small, poorly fitted or top-dose-only effect, or another doubt; inactive means no such curve, though single readings can be large; an effect the other way counts as inactive or inconclusive. Potency means the concentration at half of the fitted maximal effect.

SMILES | HPGD inh | HTT aggregate | Lamin A splicing | ALDH1A1 block | HTT ATP protect
CCC(C)(C)n1nnnc1CN1CCC(c2nc3ccc(C)cc3[nH]2)CC1 | -1.0% | -11.2% | -8.0% | 10µM* | -5.0%
CCOC(=O)C1=C(C)N(c2ccc(C)cc2)C(=O)/C1=C\c1ccc(O)c(OC)c1 | . | 8.7%[9.22 µM] | . | . | 7.3%[10 µM]
CCN(CC)S(=O)(=O)N1CCC(C(=O)NCCC2=CCCCC2)CC1 | . | ? | . | 2.51µM* | -62.2%
Cc1cc(Cl)ccc1NNC(=O)c1c(C)noc1C | . | 0.6%[9.22 µM] | ? | ? | -7.7%[10 µM]
CC1C(=O)N(C)C(=O)c2nc[nH]c21 (stereo unspecified) | -8.3% | . | -13.3% | -2.6% | .
N#CC1=C(SCC(=O)NC2CC2)NC(=O)C(C#N)C12CCCCC2 (stereo unspecified) | -4.1% | -12.5% | 9.5% | 12.6µM* | -4.6%
O=C(NCCc1ccccc1Cl)c1sc2ncccc2c1-n1cccc1 | . | . | -0.7%[46 µM] | . | .
CN(C)C(=O)C1CCC(=O)N1Cc1cccs1 (stereo unspecified) | . | 17.9% | . | -0.2% | -22.8%
CC(C)c1ccc(NC(=S)NN(c2ccccc2)c2ccccc2)cc1 | 22.4µM* | -16.2% | 13.8% | 14.1µM* | 30.8%[10 µM]
CCOC(=O)c1[nH]cnc1C(=O)Nc1ccccc1 | . | 6.6%[9.22 µM] | . | ? | -2.0%[10 µM]
Cc1ccc(NC(=O)c2ccc(Nc3c([N+](=O)[O-])cc([N+](=O)[O-])cc3[N+](=O)[O-])cc2)cc1 | -7.2% | ? | ? | 0.562µM* | .
CC[C@@H](c1ccccc1)n1c(=O)n2n(c1=O)[C@H]1[C@H](O)[C@H]3O[C@@H]3/C(=N/OCC(C)C)[C@@H]1CC2 | . | . | . | 9.9%[13.5 µM] | -31.4%[10 µM]
COc1cc(F)c(S(=O)(=O)Nc2c(C)n(C)n(-c3ccccc3)c2=O)cc1OC | . | . | 18.4%[46 µM] | . | .
CC(C)(C)N1C(=O)[C@H]2[C@H]3[C@H](O)[C@H](O)C/C(=N/NC(=O)OCc4ccccc4)[C@H]3CC[C@@H]2C1=O | . | . | . | -16.9%[13.5 µM] | -24.4%[10 µM]
Cc1nc(NC(C)c2ccccc2)c2oc3ccccc3c2n1 (stereo unspecified) | -26.3% | 12.6µM* | ? | -13.5% | -29.0%
COc1ccccc1NC(=O)/C(C#N)=C/c1cc([N+](=O)[O-])ccc1N1CCCC1 | -20.0% | 16.1% | -4.4% | 7.0% | 3.98µM*
Cc1ccc(NNC(=O)c2ccno2)cc1Cl | . | 8.4%[9.22 µM] | ? | 14.1µM* | -14.4%[10 µM]
O=C(CSc1ncn[nH]1)Nc1ccc(S(=O)(=O)Nc2ncccn2)cc1 | . | -17.4% | . | 6.4% | -6.0%
O=C(c1ccc(N2CCCC2=O)cc1)N1CCOCC1 | 22.4µM* | 6.9% | -11.9% | 18.8% | 7.2%[10 µM]
O=C(CN1C(=O)c2ccccc2C1=O)NN1C(=O)c2ccccc2C1=O | -26.4% | 3.3% | -5.6% | 2.82µM* | -23.7%
CC1CCCC(NC(=O)CNC(=S)N(Cc2ccccc2)Cc2cccs2)C1C (stereo unspecified) | . | ? | 27.4%[9.22 µM] | 12.6µM* | -46.6%
Nc1nc(SCC(=O)c2ccc(Br)cc2)c2[nH]cnc2n1 | 1.0% | . | . | 8.1%[13.5 µM] | 6.4%[10 µM]
O=C1CC(c2nc(-c3ccc(Cl)cc3)no2)CN1c1ccc2c(c1)OCCO2 (stereo unspecified) | . | . | -22.2%[46 µM] | . | .
COc1cccc(-c2nnc3n2N=C(c2cc(OC)ccc2OC)CS3)c1 | 28.2µM* | -8.1% | 1.6% | -5.7% | -64.3%
CSCCC1NC2(C(=O)Nc3c2ccc(Cl)c3C)[C@@H]2C(=O)N(C3CCCC3)C(=O)[C@H]12 (stereo partly specified) | -13.4% | 2.1% | -2.3% | ? | -13.7%[0.074 µM]
SMILES | HPGD inh | HTT aggregate | Lamin A splicing | ALDH1A1 block | HTT ATP protect
CC(C)N1C(=O)/C(=C\c2nc3ccccc3c(=O)[nH]2)c2ccccc21 | -26.3% | 9.2% | ? | 12.6µM* | .
C=C(C)COc1ccc2c(C)c(CC(=O)OC)c(=O)oc2c1C | ? | 11.2µM* | ? | ? | -2.9%[10 µM]
O=C(c1cccc(F)c1)N1CCN(c2ccc([N+](=O)[O-])c(N3CCOCC3)c2)CC1 | -9.6% | -0.3% | 1.9% | 7.94µM* | 24.6%[10 µM]
O=C(NC(NC(=S)Nc1ccccc1C(=O)O)C(Cl)(Cl)Cl)c1ccco1 (stereo unspecified) | ? | 1.6% | -9.3% | ? | 9.5%[10 µM]
O=C(COc1ccc([N+](=O)[O-])cc1)Nc1ccc(C(=O)NCc2cccnc2)cc1 | -3.4% | 3.55µM* | -7.3% | -2.4% | -152.2%
CCN(CCCNC(=O)c1c(C)cc(=O)oc1C)c1cccc(C)c1 | -18.3% | 4.6% | -2.6% | 10µM* | 21.9%[10 µM]
CCNC(=O)CSc1ncnc2sccc12 | -16.9% | 6.0%[9.22 µM] | -0.7% | 9.7% | -6.2%
Cc1nc(NC(=S)NC(=O)c2cccs2)sc1C(=O)N(C)C | 22.4µM* | -8.1% | 26.0% | 4.47µM* | -43.2%
COc1ccc(N(CC(=O)NCCSCc2ccco2)S(=O)(=O)c2ccc(C)cc2)cc1 | . | 20.0%[9.22 µM] | 3.7%[46 µM] | 20µM* | 4.6%[10 µM]

High-throughput results (PubChem)
